{
  "source": "paper PMC12136788",
  "binders": {"B1": {"name": "chr6:38652254:38652255:-_ENSG00000124767_ENST00000373365|hu_hu|hu_hu_hu_mus_False|18_28 (ssRNA)", "RNA": "GGGAGUUCUACAGUCCGACGAUCCGAGAACUUCAUAGCAGGGAAGUCAAGCUUCUGCAGGAGGGUCAGUCCAAGAACCCUCGUAUAAAAAUCCAGGGACUUCUUAGGAUCCUUCACUCGUAGCAUGGUUUGCUGCAGUAGAAACAACAGAGGAUUGAGCAUCA"}, "B2": {"name": "chr18:67804014:67804015:+_ENSMUSG00000024537_ENSMUST00000025418|mus_hu|FALSE|FALSE (ssRNA)", "RNA": "GGGAGUUCUACAGUCCGACGAUCACAAUCGGUAUAGAAGUAACCAAUCUUAGACAUAUUCAGUGUAGAAAUAAUCAGAUCCAUUGCAAGCUGGCCAACAUUUCCAACAGAUACUGCUGGCCUGAAGAUGGGAGUGGAGAGGGACAACAGAGGAUUGAGCAUCA"}, "B3": {"name": "58380664_58380784_167_CDS_ENSMUSG00000075700_ENSMUST00000107924|mouse|control|control (ssRNA)", "RNA": "GGGAGUUCUACAGUCCGACGAUCCUUGAGCAGCGGCCCGGUGGCGUACUGCAUCUUUAAUCUCUUGCUGGGCACGCCGCCCAGGUUGGCAGAGGCCUCGCUGCGGACCACCGCCGACGCCGCCACCAGCAGAAGCAGCAGGAGCAACAGAGGAUUGAGCAUCA"}, "B4": {"name": "5649169_5649289_955_CDS_ENSG00000160633_ENST00000592224|human|control|control (ssRNA)", "RNA": "GGGAGUUCUACAGUCCGACGAUCACAGUCCGUCCUCUCGCCAUCGCCUGGCUGCUCCGCGGGCUCCCUUUUCACUACCGCUAACAGGCUGUCUGCCUUGCUCGACUGAGCGUGUGCUGUUGACUCGCUGGCCAAAUCUAAAUCCAACAGAGGAUUGAGCAUCA"}, "B5": {"name": "chr14:53325254:53325255:-_ENSG00000073712_ENST00000341590|hu_hu|FALSE|FALSE (ssRNA)", "RNA": "GGGAGUUCUACAGUCCGACGAUCAACCACUUUGCAAUCUACUUCAGUACAAAUGAAGGACAAUCGUACUUCAUCUGCAAACUCUACGGUGACCAUUUUGAUUUCCCAGUUGACAUUCCACUGUUUCAUGUUGCUGAAACGCCACAACAGAGGAUUGAGCAUCA"}, "B6": {"name": "93044292_93044412_1315_3pUTR_ENSMUSG00000027217_ENSMUST00000111265|mouse|control|control (ssRNA)", "RNA": "GGGAGUUCUACAGUCCGACGAUCAGGAACAGCUGGUCCCAGGCCAGCCCUAGGUCCUUGUAGAGCCCAUGCCCCUUGCUUUAGAGCCUAGGUGAGGCCCCUUCAUGUCUGUCUUUUUUGUUUGUUUGUUUGUUUAUUUAAAAACAACAGAGGAUUGAGCAUCA"}, "B7": {"name": "chr1:235505951:235505952:+_ENSG00000152904_ENST00000391855|hu_mus|motif|central (ssRNA)", "RNA": "GGGAGUUCUACAGUCCGACGAUCUUUGUAGGCUUUAGCUUCAAGCUCUCUAAGAGUGUGUCGAGUGUAUGCAAAAGAACCGGCAUCCUCCAGGUACUGCACACAAUACUUUUUAAUAUCUAUAUUCUCUGUUCUCUGGCGCAGCAACAGAGGAUUGAGCAUCA"}, "B8": {"name": "52190027_52197400_608_3pUTR_ENSMUSG00000020402_ENSMUST00000102758|mouse|control|control (ssRNA)", "RNA": "GGGAGUUCUACAGUCCGACGAUCGUUGAUGUGCUCCCUCUUGUACCCUGUCUUGAUUUUAGCAUUUUUUUUCCCAGUGUUCGGCGAGAAUGACGAAUCAAAGGUGAGCUUCAGUCCACGAGCAAGCUGGUCUUCCACAGUGAUCAACAGAGGAUUGAGCAUCA"}, "B9": {"name": "chr17:60770872:60770873:+_ENSG00000011028_ENST00000303375|hu_hu|hu_hu_hu_mus_True|48_68 (ssRNA)", "RNA": "GGGAGUUCUACAGUCCGACGAUCUCUUUAAAAAAAAAAAAAAAAAGACAAACAAUAAUAGCACAUUAUUUAAAAAAAGAACUACAAAGAAAGGGCCGCUUUGAGUUUUUGUUCACAUCGUCCUGCACUGGGACACGGGGACUGCAACAGAGGAUUGAGCAUCA"}, "B10": {"name": "chr17:60770872:60770873:+_ENSG00000011028_ENST00000303375|hu_hu|hu_hu_hu_mus_True|68_88 (ssRNA)", "RNA": "B9 RNA with A47U, C48U, A49U, C52A, U55C, A87U, G88A, A89G, A91G, G94U"}, "B11": {"name": "chr17:60770872:60770873:+_ENSG00000011028_ENST00000303375|hu_hu|hu_hu_hu_mus_True|68_78 (ssRNA)", "RNA": "GGGAGUUCUACAGUCCGACGAUCUCUUUAAAAAAAAAAAAAAAAAGACAAACAAUAAUAAUGGCACAUUUAAAAAAAGAACUACAAUAGAGGGUCCGCUUUGAGUUUUUGUUCACAUCGUCCUGCACUGGGACACGGGGACUGCAACAGAGGAUUGAGCAUCA"}, "B12": {"name": "71650973_71651093_4703_CDS_ENSG00000075292_ENST00000264447|human|control|control (ssRNA)", "RNA": "GGGAGUUCUACAGUCCGACGAUCGUAAUCCAGUUUAGAAAGCUUGCCUUGCAGGGCUGAGAUCCUUCCACUGCCUCCUCUGGUAAGACUGCUCUGAGUAGGUUUGAAUUUACUGCUGCUUUCUGCCAAGCCUGACCUGGCACUCAACAGAGGAUUGAGCAUCA"}, "B13": {"name": "chr9:14812383:14812384:-_ENSMUSG00000031934_ENSMUST00000164273|mus_mus|mus_mus_mus_hu_True|38_108 (ssRNA)", "RNA": "GGGAGUUCUACAGUCCGACGAUCAUAGCUCAAGUAGAUACACGCUAACAGUAUAAUGAUGAGUGUCAGCAGGCGGCAGCUAAUGUACUUGAUGAUUAAAUGACUAGAAUUUUUCUUUGUCUUCAAGUACUGCUCCACAAUUGGCAACAGAGGAUUGAGCAUCA"}, "B14": {"name": "chr13:120183613:120183614:-_ENSMUSG00000025453_ENSMUST00000099149|mus_hu|FALSE|FALSE (ssRNA)", "RNA": "GGGAGUUCUACAGUCCGACGAUCGUAAAUAAAACUAAUCAGCGUUCCUGAUGUCUUUAAAAGGUCAGCUUCAUGAACACCUAAUGUUGGAUUAACCAUAGGGGCUCGCACUUUGACCACCAAAUCAGAAGCCAGCACUUCCUUCAACAGAGGAUUGAGCAUCA"}, "B15": {"name": "chr7:34927866:34927867:-_ENSMUSG00000052997_ENSMUST00000102746|mus_mus|FALSE|FALSE (ssRNA)", "RNA": "GGGAGUUCUACAGUCCGACGAUCGCUUUUGGCAGCAUCUUCAGCUUGUUUUGGCCCCACUUUUUCAGGGCUGUCACCAACUACUUCAAAUUCAACAUCCUUUCCAAGAUCUUCACUAUGAAGAAUGUUGAUCAGCAAAGUAUACAACAGAGGAUUGAGCAUCA"}, "B16": {"name": "chr6:52144354:52144355:-_ENSG00000112118_ENST00000229854|hu_hu|FALSE|FALSE (ssRNA)", "RNA": "GGGAGUUCUACAGUCCGACGAUCGGCUGGGGCCUUCUCCGGCAUCUCCUGGAUGGUGAUGGUCUGGUGAUCCUUGUAGACAGAAAGGCCAUAUUCUGUCUCAAGGGGAUUGUUCUCCUCAUCCUUGGUAGGAUAGACAGAGCUCAACAGAGGAUUGAGCAUCA"}, "B17": {"name": "chrX:15845472:15845473:-_ENSG00000182287_ENST00000329235|hu_hu|motif|central (ssRNA)", "RNA": "GGGAGUUCUACAGUCCGACGAUCCCACAAGAAGUCAUCAACAAGGGAGGAGAGUUAUGUCAGUCCAAUUUCUUCAAGAACACGGCGUGGGGUUUCAGCUUCCUCCUGCAGUAGAUCAGCCUGCUCAAUUGCUUUAAGGACAUUCAACAGAGGAUUGAGCAUCA"}, "B18": {"name": "chr16:45382771:45382772:-_ENSMUSG00000022661_ENSMUST00000163230|mus_mus|mus_mus_mus_hu_True|18_78 (ssRNA)", "RNA": "GGGAGUUCUACAGUCCGACGAUCCUGGGUCAUGUUAUAAGACAAAUGGACAGGGAGAGCAUGCUUUUCAAAAAAUGUGAGCUAUUGUCUAAGACUAACAAUAUUUAUCUAGCUAUAUAAAAAUAAGAAAUGAAUAAGUUAAGACAACAGAGGAUUGAGCAUCA"}, "B19": {"name": "chr2:121258011:121258012:+_ENSMUSG00000027248_ENSMUST00000028683|mus_mus|FALSE|FALSE (ssRNA)", "RNA": "GGGAGUUCUACAGUCCGACGAUCCUUGCCUUGUAUCAAAUCUUUAUUAUCUUCCGUCAUAUGAGGACAGAGACCAAAAAUGCUAUCCUGAAUAAAUUUCUUGAUCUUGCCACUGGUCAUUUUCUUUUCAGUAUAUGCCACAGUCAACAGAGGAUUGAGCAUCA"}, "B20": {"name": "chr15:42481402:42481403:-_ENSG00000166887_ENST00000318006|hu_hu|FALSE|FALSE (ssRNA)", "RNA": "GGGAGUUCUACAGUCCGACGAUCCUUUGAAACCGUAGUGAUUUGUUGAAAUGUCAAUAGGUCAUGGACAUAAAUGUUAUUUUCUAACAAGCUGACCAGAAUCUUAAACUGGGAAACCACAUGGAUCUGCUGAAUCUUUUUGGACAACAGAGGAUUGAGCAUCA"}, "B21": {"name": "chr16:45382771:45382772:-_ENSMUSG00000022661_ENSMUST00000163230|mus_mus|mus_mus_mus_hu_True|1_78 (ssRNA)", "RNA": "GGGAGUUCUACAGUCCGACGAUCCUGGGUCAUGUUAUAAGACAAAUGGACAGGGAGAGCAUGCUUUUCAAAAAAUGUGAGCUAUUGUCUAAGACUAACAAUAUUUAUCUAGCUAUAAAAAUAAGUUAAAUGAAUAAACAUUACCAACAGAGGAUUGAGCAUCA"}, "B22": {"name": "chr16:45382771:45382772:-_ENSMUSG00000022661_ENSMUST00000163230|mus_mus|mus_mus_mus_hu_True|8_78 (ssRNA)", "RNA": "GGGAGUUCUACAGUCCGACGAUCCUGGGUCAUGUUAUAAGACAAAUGGACAGGGAGAGCAUGCUUUUCAAAAAAUGUGAGCUAUUGUCUAAGACUAACAAUAUUUAUCUAGCUAUAAAAAUAAGUUUUAAAUGGACGUUAAGACAACAGAGGAUUGAGCAUCA"}},
  "note": "Residue numbers refer to the chain shown, from its start. Whole data set: some 24,000 sequences, median “enrichment r” near 0.99, cut for the highest 2% near 3.7. The full list was thinned out, with the highest values kept by preference.",
  "data": [
    {"biological_target": "T1, UNK ZnF1-3 (human, UniProt Q9C0B0 31-174)", "T1 sequence": "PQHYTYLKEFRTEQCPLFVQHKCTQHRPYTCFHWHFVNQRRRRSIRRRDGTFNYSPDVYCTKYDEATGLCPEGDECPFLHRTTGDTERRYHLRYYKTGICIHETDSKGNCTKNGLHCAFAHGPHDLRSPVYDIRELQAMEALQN", "test": "nsRBNS (natural sequence RNA bind-n-seq); RBNS binding buffer (assumed for nsRBNS): 25 mM Tris pH 7.5, 150 mM KCl, 3 mM MgCl2, 0.01% Triton X-100, 500 ug/ml BSA, 20 U/ml SUPERase-In, 4 C; UNK is unkempt and MSI1 is Musashi-1; names of the RNAs are library labels; protein concentration not given here; high values mean tight binding", "units": {"binding signal": "enrichment R"}, "values": [
      {"binder": "B1", "binding signal": 0.508},
      {"binder": "B2", "binding signal": 1.13},
      {"binder": "B3", "binding signal": 0.563},
      {"binder": "B4", "binding signal": 0.689},
      {"binder": "B5", "binding signal": 0.398},
      {"binder": "B6", "binding signal": 0.554},
      {"binder": "B7", "binding signal": 1.14},
      {"binder": "B8", "binding signal": 0.961},
      {"binder": "B9", "binding signal": 5.29},
      {"binder": "B10", "binding signal": 6.65},
      {"binder": "B11", "binding signal": 5.39},
      {"binder": "B12", "binding signal": 0.641},
      {"binder": "B13", "binding signal": 0.675},
      {"binder": "B14", "binding signal": 0.662},
      {"binder": "B15", "binding signal": 0.727},
      {"binder": "B16", "binding signal": 0.84},
      {"binder": "B17", "binding signal": 1.51},
      {"binder": "B18", "binding signal": 10},
      {"binder": "B19", "binding signal": 1.28},
      {"binder": "B20", "binding signal": 0.563},
      {"binder": "B21", "binding signal": 4.46},
      {"binder": "B22", "binding signal": 5.26}
    ]}
  ]
}
